# Measured values from article PMC5540273 (PLoS ONE, 2017).
# Tests used:
# Details in all cases: concentration: 1 μM, replicates: in singlicate; n = 1
# MST1R = tested on: MST1R
# MST1 = tested on: T1, MST1
# T1 construct: gene STK4
# MST2 = tested on: T2, MST2
# T2 construct: gene STK3
# MST3 = tested on: T3, MST3
# T3 construct: gene STK24
# MST4 = tested on: MST4
# MTOR = tested on: MTOR
# MUSK = tested on: MUSK
# MYLK2 = tested on: MYLK2
# MYLK4 = tested on: MYLK4
# MYLK = tested on: MYLK
# MYO3A = tested on: MYO3A
# MYO3B = tested on: MYO3B
# NDR1 = tested on: T4, NDR1
# T4 construct: gene STK38
# NDR2 = tested on: NDR2
# NEK10 = tested on: NEK10
# NEK11 = tested on: NEK11
# NEK1 = tested on: NEK1
# NEK2 = tested on: NEK2
# NEK3 = tested on: NEK3
# NEK4 = tested on: NEK4
# 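Also: KINOMEscan kinase panel screen.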
Compound,%Inh (MST1R) [%],%Inh (MST1) [%],%Inh (MST2) [%],%Inh (MST3) [%],%Inh (MST4) [%],%Inh (MTOR) [%],%Inh (MUSK) [%],%Inh (MYLK2) [%],%Inh (MYLK4) [%],%Inh (MYLK) [%],%Inh (MYO3A) [%],%Inh (MYO3B) [%],%Inh (NDR1) [%],%Inh (NDR2) [%],%Inh (NEK10) [%],%Inh (NEK11) [%],%Inh (NEK1) [%],%Inh (NEK2) [%],%Inh (NEK3) [%],%Inh (NEK4) [%]
CC(=O)c1c(C)c2cnc(Nc3ccc(N4CCNCC4)cn3)nc2n(C2CCCC2)c1=O,6,0,0,5,0,55,8,6,0,9,11,0,0,0,13,0,0,0,36,0
O=C(Nc1n[nH]c2nc(-c3ccco3)c(Br)cc12)C1CCN(Cc2ccccc2)C1.O=C(O)[C@H](O)[C@@H](O)C(=O)O (stereo not drawn) [SB-742034],7,0,46,13,9,0,0,89,25,3,17,7,8,17,0,1,0,5,47,8
CCn1c(-c2c(N)noc2C)nc2cnccc21 [SB-737856],3,15,0,0,0,28,6,7,9,6,16,0,0,0,8,0,73,1,14,21
Cn1cncc1C(=O)NC1CCN(c2ccnc(Nc3ccc(F)cc3)n2)C1 (stereo not drawn) [GSK1379717],34,0,34,0,0,0,0,1,0,0,15,0,0,0,0,0,0,0,21,3
COC(=O)C(Cc1ccccc1)NC(=O)NC1CCN(c2ccnc(Nc3ccc(F)cc3)n2)C1 (stereo not drawn) [GSK1379714],39,5,0,3,0,33,8,0,13,11,0,20,13,14,14,44,0,0,1,0
O=C(Nc1n[nH]c2nc(-c3cccs3)c(Br)cc12)C1CCCC1 [SB-743341],17,0,51,0,2,12,37,97.7,17,24,17,42,15,15,12,0,0,0,5,0
COC(=O)c1cccc(NC(=O)NC2CCN(c3ccnc(Nc4ccc(OC)cc4)n3)C2)c1 (stereo not drawn) [GSK1379746],42,0,10,0,0,19,0,4,0,0,1,0,0,0,24,8,0,0,14,0
CS(=O)(=O)Cc1ccc(Nc2nccc(-c3c(-c4cccc(NC(=O)C5CCCCC5)c4)nn4ncccc34)n2)cc1 [GSK350559],11,11,44,3,23,18,0,0,0,31,0,0,0,17,22,15,0,10,32,25
Fc1ccc(-c2nc3n(c2-c2ccncc2)CCS3)cc1 [GI98581],39,29,25,0,0,12,15,14,0,12,12,0,0,0,14,9,0,0,6,38
CS(=O)(=O)CCNCc1nc(-c2ccc3ncnc(Nc4ccc(OCc5ccccc5)c(Cl)c4)c3c2)cs1.Cl [GW582764],14,0,0,0,0,8,0,3,0,0,30,0,0,0,11,12,0,3,0,9
Cc1ccc(NC(=O)Nc2ccccc2F)cc1-c1ccc(C(=O)Nc2ccncc2)cc1 [GSK1398477],33,22,7,0,0,11,31,19,7,23,19,0,0,0,9,0,0,22,13,24
Cc1ccc(NC(=O)Nc2ccc(Cl)c(C(F)(F)F)c2)cc1-c1ccc(C(=O)Nc2ccncc2)cc1 [GSK1398470],38,9,0,13,0,16,10,0,2,24,60,0,23,0,2,0,0,23,2,17
CNc1cc(-c2ccc3c(N)n[nH]c3c2)nc(N)n1 [GSK2224810],27,0,0,24,0,0,0,64,56,10,41,0,16,19,0,0,0,0,2,0
Cc1c(Cn2c3ccccc3n3c(=O)cc(N4CCOCC4)nc23)cccc1C(F)(F)F [GSK2306394],0,15,12,2,0,3,6,17,0,2,0,0,0,58,0,0,0,23,0,0
COc1ccc(CSc2nnc(-c3ccc4c(c3)CCO4)o2)cc1,13,0,0,0,0,0,0,0,3,0,0,0,0,0,0,0,10,0,26,0
COc1cccc(CNC(=O)NC2CCN(c3ccnc(Nc4ccc(F)cc4)n3)C2)c1 (stereo not drawn) [GSK1379723],44,11,0,0,0,15,7,0,0,0,0,0,0,0,0,0,0,18,5,22
Cc1ccc(NC(=O)Nc2ccc(Cl)cc2)cc1-c1ccc(C(=O)Nc2ccncc2)cc1 [GSK1398472],20,8,0,0,0,18,11,0,0,2,22,0,17,0,13,0,3,0,10,6
Fc1ccc(-c2nc[nH]c2-c2ccncc2)cc1 [SB-217360],0,13,0,0,0,4,0,0,0,3,0,6,30,9,24,0,0,0,11,0
CCCCc1nn2ncccc2c1-c1ccnc(NC2CC2)n1 [GW684374],38,0,15,0,0,5,19,0,52,0,23,0,8,10,0,0,3,0,0,0
Nc1ncnc2occ(-c3ccc4c(c3)CCN4C(=O)Cc3cc(F)ccc3F)c12 [GSK2645446],11,21,0,13,0,3,3,27,7,9,26,0,11,0,1,2,0,70,0,0
COC(=O)C(NC(=O)NC1CCN(c2ccnc(Nc3ccc(F)cc3)n2)C1)c1ccccc1 (stereo not drawn) [GSK1379712],35,0,28,3,0,31,12,10,13,12,0,0,14,32,0,0,2,0,9,0
